The values that follow come from PubChem BioAssay (EPA / NIEHS).

The nature of test [1]: ATG_PBREM_CIS: Attagene CIS-FACTORIAL HepG2 Assay for human Phenobarbital-responsive Enhancer Module (PBREM) (AID 2282955). Conditions: HepG2 PBREM cis-reporter, Attagene multiplexed transcription; actives raise or lower the signal. A digest of the protocol: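 HepG2 cells transiently transfected with multiple cis-regulated reporter units measure endogenous transcription factor activity; 24 h compound exposure. Reporter mRNA quantified by RT-PCR, fluorescent labelling, HpaI digestion and capillary electrophoresis; bidirectional fit versus DMSO.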

For test [2], the target named is Paired box protein Pax-6 (Homo sapiens) (UniProt P26367). Briefly: ATG_Pax6_CIS: Attagene CIS-FACTORIAL HepG2 Assay for human Paired Box 6 (PAX6) (AID 2282956). The conditions noted are these: HepG2 CIS-FACTORIAL PAX6 reporter transcription, RNA readout; actives raise or lower the signal. Summed up: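 Transient MRTU transfection of HepG2 → compound exposure 24 h → TriZol RNA, oligo(dT) RT → PCR, 6-FAM primer extension, HpaI cut → capillary electrophoresis; activity fitted both directions against DMSO.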
Chain of Paired box protein Pax-6 (Homo sapiens) (P26367 whole entry, looked up): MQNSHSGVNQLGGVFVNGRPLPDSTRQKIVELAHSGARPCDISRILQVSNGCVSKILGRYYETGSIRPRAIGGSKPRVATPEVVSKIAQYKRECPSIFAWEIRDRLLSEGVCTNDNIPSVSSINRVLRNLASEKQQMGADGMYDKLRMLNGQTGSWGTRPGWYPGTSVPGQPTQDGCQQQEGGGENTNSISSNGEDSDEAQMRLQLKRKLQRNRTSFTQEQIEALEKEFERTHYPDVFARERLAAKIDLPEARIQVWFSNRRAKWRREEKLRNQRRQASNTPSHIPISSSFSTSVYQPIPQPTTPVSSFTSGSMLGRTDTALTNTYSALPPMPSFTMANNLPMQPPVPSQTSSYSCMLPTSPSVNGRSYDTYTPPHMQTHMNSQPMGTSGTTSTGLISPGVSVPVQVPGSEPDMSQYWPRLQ

Test [3] in a line: ATG_PXRE_CIS: Attagene CIS-FACTORIAL HepG2 Assay for human Pregnane X Receptor Element (PXRE) (AID 2282957). Conditions: HepG2 Attagene CIS-FACTORIAL PXRE reporter, mRNA; actives raise or lower the signal. A digest of the protocol: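 HepG2 cells transiently transfected with cis-regulated multiple reporter transcription units; endogenous factor activity measured as reporter mRNA 24 h after dosing. RT-PCR, fluorescent primer extension, HpaI digestion, capillary electrophoresis; bidirectional fit versus DMSO baseline.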

The nature of test [4]: ATG_PPRE_CIS: Attagene CIS-FACTORIAL HepG2 Assay for human Peroxisome Proliferator-activated Response Element (PPRE) (AID 2282958). Conditions: HepG2 PPRE cis-element reporter, Attagene transcription factor profiling; actives raise or lower the signal. Summed up:
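HepG2 cells are transiently transfected with multiplexed cis-promoter reporter units to report endogenous PPAR activity. After 24 h dosing, reporter mRNA is read by RT-PCR and capillary electrophoresis. Fitting is bidirectional against DMSO.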

Test [5] can be described thus: ATG_RORE_CIS: Attagene CIS-FACTORIAL HepG2 Assay for human RAR-related Orphan Receptor Element (RORE) (AID 2282959). The conditions noted are these: HepG2 Attagene cis-factorial RORE reporter, mRNA; actives raise or lower the signal. A digest of the protocol: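 HepG2 cells carrying transiently transfected cis-regulated reporter units; RORE-driven reporter mRNA quantified 24 h post-dosing by RT-PCR, 6-FAM primer extension, HpaI digestion and capillary electrophoresis. Bidirectional fit versus DMSO.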

Test [6] addresses Transcription factor Sp1 (Homo sapiens) (UniProt P08047). Description: ATG_Sp1_CIS: Attagene CIS-FACTORIAL HepG2 Assay for human Specificity Protein 1 (Sp1) (AID 2282961). Conditions: HepG2 Sp1 cis-reporter transcription, actives raise or lower the signal. Summed up:
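HepG2 cells transiently transfected with multiplexed cis-regulated reporter constructs, chemical exposure 24 h. Reporter mRNA quantified by RT-PCR with capillary electrophoresis; bidirectional fit relative to DMSO.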

A short description of test [7]: ATG_SREBP_CIS: Attagene CIS-FACTORIAL HepG2 Assay for human Sterol Regulatory Element Binding (SREBP) (AID 2282962). The conditions noted are these: HepG2 Attagene cis-factorial SREBP reporter, mRNA; actives raise or lower the signal. Summed up:
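Transfected HepG2 (cis-regulated reporter library, endogenous TFs) → compound 24 h → total RNA → oligo(dT) RT → reporter-specific PCR → FAM primer extension, HpaI cut → CE fluorescence. Fit bidirectional vs DMSO.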

For test [8], the target named is Signal transducer and activator of transcription 3 (Homo sapiens) (UniProt P40763). Briefly: ATG_STAT3_CIS: Attagene CIS-FACTORIAL HepG2 Assay for human Signal Transducer and Activator of Transcription 3 (STAT3) (AID 2282963). Conditions: HepG2, Attagene cis-factorial STAT3 reporter transcription; actives raise or lower the signal. Summed up: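 Transcript-level reporter assay. HepG2 transient MRTU transfection, 24 h exposure, fluorescence detection after RT-PCR and CE; DMSO baseline.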
Chain of Signal transducer and activator of transcription 3 (Homo sapiens) (P40763 whole entry, looked up): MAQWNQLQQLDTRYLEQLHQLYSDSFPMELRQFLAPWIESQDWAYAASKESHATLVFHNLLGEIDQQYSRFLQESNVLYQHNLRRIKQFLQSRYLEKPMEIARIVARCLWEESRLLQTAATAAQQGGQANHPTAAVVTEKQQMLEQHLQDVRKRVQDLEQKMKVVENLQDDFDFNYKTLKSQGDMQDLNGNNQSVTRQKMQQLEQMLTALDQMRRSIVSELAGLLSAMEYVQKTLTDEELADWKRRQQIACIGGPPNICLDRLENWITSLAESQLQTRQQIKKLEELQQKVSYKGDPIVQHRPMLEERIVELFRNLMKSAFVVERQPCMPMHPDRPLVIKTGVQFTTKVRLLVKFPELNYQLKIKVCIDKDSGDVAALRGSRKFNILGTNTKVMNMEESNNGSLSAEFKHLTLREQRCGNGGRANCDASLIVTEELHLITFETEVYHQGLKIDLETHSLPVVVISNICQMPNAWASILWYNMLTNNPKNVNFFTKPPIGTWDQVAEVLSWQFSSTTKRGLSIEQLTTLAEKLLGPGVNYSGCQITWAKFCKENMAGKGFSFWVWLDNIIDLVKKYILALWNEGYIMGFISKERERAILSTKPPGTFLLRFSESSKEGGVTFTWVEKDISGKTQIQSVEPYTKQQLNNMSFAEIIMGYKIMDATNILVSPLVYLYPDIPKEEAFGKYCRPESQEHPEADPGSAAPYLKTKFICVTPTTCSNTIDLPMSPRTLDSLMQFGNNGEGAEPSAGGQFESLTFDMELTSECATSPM

Test [9] can be described thus: ATG_TA_CIS: Attagene CIS-FACTORIAL HepG2 Assay for human TA Basal Promoter (AID 2282964). Conditions: HepG2 Attagene CIS-factorial TA basal promoter reporter; actives raise or lower the signal. A digest of the protocol:
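Background internal-marker endpoint from a 52-component HepG2 cis-reporter panel. Cells treated 24 h; reporter transcripts quantified via RT-PCR and CE fluorescence against DMSO baseline.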

A short description of test [10]: ATG_Sox_CIS: Attagene CIS-FACTORIAL HepG2 Assay for human SRY-box transcription factor (SOX) (AID 2282960). The conditions noted are these: HepG2 Attagene cis-factorial SOX reporter, mRNA; actives raise or lower the signal. A digest of the protocol: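 HepG2 cells transiently transfected with multiple cis-regulated reporter units, then dosed for 24 h. Reporter mRNA quantified by RT-PCR, fluorescent labelling, HpaI digestion and capillary electrophoresis; bidirectional fit versus DMSO.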

Where “and” joins values, the source holds several entries; their conditions need not be identical. Identical values can stand only once. The source holds several records for some structures; these can differ, active in one and inactive in another. Calls of active or inactive are those of the source. The calls were made as follows: active = hit-call score of the fitted dose curve at least 0.9, where 1 is the maximum; inactive = score below 0.9.

Broadly, the AC50 is the concentration at which the activity in the assay is half-maximal.

Chain of Transcription factor Sp1 (Homo sapiens) (P08047 whole entry, looked up): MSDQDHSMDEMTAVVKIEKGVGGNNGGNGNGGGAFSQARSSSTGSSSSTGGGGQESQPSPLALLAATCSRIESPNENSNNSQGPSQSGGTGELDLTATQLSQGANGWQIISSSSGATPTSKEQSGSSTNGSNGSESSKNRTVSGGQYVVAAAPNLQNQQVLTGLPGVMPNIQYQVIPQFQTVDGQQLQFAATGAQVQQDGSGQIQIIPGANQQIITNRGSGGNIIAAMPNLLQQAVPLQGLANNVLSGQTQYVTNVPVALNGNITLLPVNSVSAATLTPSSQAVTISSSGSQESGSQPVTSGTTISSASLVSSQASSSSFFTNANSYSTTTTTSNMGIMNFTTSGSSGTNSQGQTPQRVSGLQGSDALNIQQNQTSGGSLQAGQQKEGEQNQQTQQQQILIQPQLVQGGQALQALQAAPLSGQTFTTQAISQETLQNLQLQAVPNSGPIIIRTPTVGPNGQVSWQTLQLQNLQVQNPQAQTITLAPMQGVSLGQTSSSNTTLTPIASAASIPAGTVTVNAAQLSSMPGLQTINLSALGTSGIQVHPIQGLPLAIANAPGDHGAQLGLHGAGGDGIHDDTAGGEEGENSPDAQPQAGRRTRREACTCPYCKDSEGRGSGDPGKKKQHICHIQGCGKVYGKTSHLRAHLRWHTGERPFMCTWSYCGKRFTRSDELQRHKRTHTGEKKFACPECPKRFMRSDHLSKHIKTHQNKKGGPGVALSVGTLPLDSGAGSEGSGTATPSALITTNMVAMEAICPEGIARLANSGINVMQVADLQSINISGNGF

Consider `O[Si](c1ccccc1)(c1ccccc1)c1ccccc1`, for which the result in [1], in [2], in [4], in test [5], in test [6] and in test [8] was inactive. In test [9], the call was inactive. The AC50 in test [3] is 0.897 µM (active); in test [7], 69.1 µM (active).

Turning to `CCN(Cc1cccc(S(=O)(=O)O)c1)c1ccc(C(=C2C=CC(=[N+](CC)Cc3cccc(S(=O)(=O)O)c3)C=C2)c2ccc(O)cc2S(=O)(=O)[O-])cc1`, the outcome in [1], in test [2], in test [3], in [5], in test [6] and in test [7] was inactive. Also, the outcome in [8] and in test [9] was inactive. The AC50 in [4] was 17.8 µM (active).

On to `FC(F)(F)C(F)(F)C(F)(F)C(F)(F)CCI`, for which the result in [1], in [2], in [3], in [4], in test [6] and in test [7] was inactive. Moreover, the outcome in [8] and in test [9] was inactive.

For the molecule `[Co]`, the result in test [1], in test [2], in [4], in [10], in test [6] and in test [7] was inactive. Further, the molecule was classed as inactive in [8] and in test [9]. Besides, the half-maximal activity concentration (AC50) in test [3] is 13.8 µM (active).

As for `O=C(OCCOCCOCCOC(=O)c1ccccc1)c1ccccc1`, the result in test [1], in test [2], in test [3], in test [4], in [10] and in test [6] was inactive. For the same molecule, the molecule was classed as inactive in test [7], in test [8] and in test [9].

With `OC[C@@H](O)[C@@H](O)[C@H](O)[C@@H](O)CO`, the molecule was classed as inactive in test [2], in test [3], in test [5], in test [10], in test [6] and in [7]. For the same molecule, the molecule was called inactive in test [8] and in test [9]. The concentration at half-maximal activity (AC50) in test [3] is 26.3 µM (active).

As for `CCCCCCOC(=O)c1ccccc1O`, the outcome in [1], in test [2], in [4], in test [6], in [7] and in test [8] was inactive. In test [9], the outcome was inactive. For the same molecule, in test [3], the half-maximal activity concentration (AC50) was 62.5 µM (active).

Take `O=C(O)C(F)(F)C(F)(F)C(F)(F)C(F)(F)C(F)(F)C(F)(F)C(F)(F)C(F)(F)C(F)(F)C(F)(F)C(F)(F)C(F)(F)F`: the result in test [1], in test [2], in test [3], in test [4], in test [10] and in test [6] was inactive. The outcome in test [7], in [8] and in [9] was inactive.

Take `N=C(N)C(F)(F)C(F)(F)C(F)(F)C(F)(F)C(F)(F)C(F)(F)C(F)(F)F`: the outcome in test [1], in [2], in test [3], in test [4], in test [10] and in [6] was inactive. Further, the molecule was classed as inactive in test [7], in test [8] and in [9].

In the case of `CCCCCCCCC(F)(F)C(F)(F)C(F)(F)C(F)(F)C(F)(F)C(F)(F)F`, the outcome in [1], in test [2], in [3], in [4], in test [10] and in test [6] was inactive. For the same molecule, the molecule was called inactive in test [7], in test [8] and in [9].

For the molecule `CCCCCCCOC(=O)c1ccccc1C(=O)OCCCCCCC`, the outcome in [1], in test [2], in test [4], in test [6], in test [7] and in test [8] was inactive. The molecule was called inactive in test [9]. In addition, in test [3], the concentration at half-maximal activity (AC50) is 5.36 µM (active).

On to `CC(C)c1ccccc1N`, for which the outcome in test [1], in test [2], in test [4], in test [6], in test [7] and in [8] was inactive. For the same molecule, the molecule was classed as inactive in [9]. The half-maximal activity concentration (AC50) in test [3] is 34.9 µM (active).

In the case of `O=C(O)C(F)(F)C(F)(F)C(F)F`, the outcome in test [1], in [2], in test [3], in test [4], in [6] and in test [7] was inactive. Moreover, the outcome in [8] and in test [9] was inactive.

For the molecule `CCCCCCOC(=O)c1ccccc1`, the outcome in [1], in [2], in test [3], in test [4], in test [10] and in [6] was inactive. Moreover, the molecule was called inactive in test [7], in test [8] and in test [9].

In the case of `O=C(O)C(F)(OC(F)(F)C(F)(OC(F)(F)C(F)(F)C(F)(F)F)C(F)(F)F)C(F)(F)F` (stereo not drawn), the result in [1], in test [2], in [3], in test [4], in [10] and in [6] was inactive. Further, the result in test [7], in [8] and in test [9] was inactive.

On to `O=S(=O)(O)c1ccc2ccccc2c1`, for which the molecule was called inactive in test [2], in test [4], in test [6], in test [7], in test [8] and in test [9]. In test [3], the concentration at half-maximal activity (AC50) was 11.2 µM (active) and 91 µM (active).

Regarding `CCCCOCCOCCOC(=O)CCCCC(=O)OCCOCCOCCCC`, the outcome in [1], in test [2], in test [4], in test [10], in test [6] and in test [7] was inactive. In addition, the call in [8] and in test [9] was inactive. In addition, the AC50 in [3] was 26.9 µM (active).

As to `COC(=O)C1CCC(C(=O)OC)CC1` (stereo not drawn), the result in test [2], in [3], in test [4], in test [10], in test [6] and in test [7] was inactive. For the same molecule, the outcome in test [8] and in test [9] was inactive.

Turning to `C=CC(=O)OCC(F)(F)C(F)(F)C(F)(F)C(F)(F)COC(=O)C=C`, the outcome in test [1], in test [3], in test [4], in [8] and in test [9] was inactive. The results for the half-maximal activity concentration (AC50) in test [2], in test [6] and in test [7] were 62.1 µM (active), 44.7 µM (active) and 72.4 µM (active), respectively.

With `Cc1ccc(S(=O)(=O)NCl)cc1`, the molecule was classed as inactive in test [2], in test [3], in test [10], in test [6], in test [7] and in test [8]. For the same molecule, in test [9], the outcome was inactive. Further, the half-maximal activity concentration (AC50) in [3] is 131 µM (active).

As to `CC(C)OC(=O)c1ccccc1C(=O)OC(C)C`, the outcome in [1], in test [2], in [4], in test [6], in [7] and in [8] was inactive. In test [9], the molecule was classed as inactive. Moreover, the AC50 in test [3] was 3.7 µM (active).

`OCCCC(F)(F)C(F)(F)C(F)(F)F`: the outcome in test [1], in test [2], in test [3], in test [4], in test [10] and in [6] was inactive. Further, the molecule was classed as inactive in test [7], in [8] and in [9].

In the case of `c1ccc(-c2ccccc2-c2ccccc2)cc1`, the result in test [1], in test [2], in test [4], in test [8] and in test [9] was inactive. Besides, the AC50 in test [3] was 5.73 µM (active); in test [6], 100 µM (active); in [7], 100 µM (active).

For `CCO[Si](CCC(F)(F)C(F)(F)C(F)(F)C(F)(F)C(F)(F)C(F)(F)F)(OCC)OCC`, the outcome in test [1], in [2], in test [3], in test [4], in test [10] and in test [6] was inactive. For the same molecule, the result in [7], in test [8] and in [9] was inactive.

In the case of `FC(F)(I)C(F)(F)C(F)(F)C(F)(F)I`, the result in [1], in test [2], in test [3], in [4], in test [10] and in test [6] was inactive. In addition, the molecule was called inactive in test [7], in [8] and in test [9].
